Test [1] deals with Nuclear receptor subfamily 1 group I member 3 (Homo sapiens) (UniProt Q14994). The test is described as follows: Primary qHTS for antagonist of constitutive androstane receptor (CAR) against the NCATS DSHEA and TCM libraries (AID 1794836). Note: potency is the fitted concentration of half-maximal effect. In short, it runs like this:
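HepG2-CYP2B6-hCAR cells, attached 5 h, given compounds plus CITCO agonist […], incubated 24 h at 37 C. Luciferase luminescence read, multiplexed with CellTiter-Fluor viability (Ex/Em 405/540 nm).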

Test [2] can be described thus: HepG2 viability counterscreen (readout 2: ATP content) against the NCATS DSHEA and TCM libraries (AID 1794840). In short, it runs like this:
(§1)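 HepG2 cells (1,000 cells/well) attached ~4 h, then treated ~24 h at 37C with substances. Protease activity read by GF-AFC (25 uM final, 30 min, Ex/Em 380/510 nm); ATP content then by CellTiter-Glo luminescence.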

A short description of test [3]: HepG2 viability counterscreen (readout 1: protease activity) against the NCATS DSHEA and TCM libraries (AID 1794841).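 Note: cells exposed to compounds for about 24 h before the protease read.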 In short, it runs like this: as §1
Background: The purpose of a counterscreen is to sort out artefacts and off-target activity.

In test [4] the target is Cytochrome P450 2C19 (Homo sapiens) (UniProt P33261). The test is described as follows: qHTS for inhibitors of CYP2C19 against the NCATS DSHEA and TCM libraries (AID 1919974).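 Note: luminescence from luciferin released by CYP2C19 oxidation of a pro-luciferin substrate; potency is the fitted concentration of half-maximal effect.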 In short, it runs like this:
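Luminescent P450-Glo readout. Enzyme plus pro-luciferin substrate in manufacturer buffer (typically 100 mM KPO4); 15 min RT preincubation; 1x NADPH regenerating system, 30-45 min RT in the dark; detection reagent 30 min.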

A short description of test [5]: KB-3-1 P-gp reporter qHTS against the NCATS DSHEA and TCM libraries (AID 1919975). In short, it runs like this: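 Parental KB-3-1 human cervical adenocarcinoma cells (500 cells/well, DMEM + 10% FBS) were treated with substances for ~72 h at 37C; viability was read by CellTiter-Glo luminescence.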
In general terms: Quantitative high-throughput screening tests each substance at several concentrations.

Test [6] concerns the target Cytochrome P450 1A2 (Homo sapiens) (UniProt P05177). The test is described as follows: qHTS for inhibitors of CYPIA2 against the NCATS DSHEA and TCM libraries (AID 1919976).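 Note: light from luciferin formed by CYP1A2 from a pro-luciferin substrate; series mostly up to about 37 µM.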 In outline:
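Human CYP1A2 with its pro-luciferin substrate in supplier buffer (typically 100 mM KPO4) was pre-incubated with compounds 15 min at RT. Reaction was started with 1x NADPH regeneration solution and run 30-45 min at RT in the dark, then luminescence was read after P450-Glo detection reagent (30 min RT).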

A short description of test [7]: qHTS Counterscreen for compound interference against the NCATS DSHEA and TCM libraries (AID 1919978). The conditions noted are these: firefly luciferase detection reagent interference, luminescence. In outline:
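D-luciferin (1 uM final) or 100 mM potassium phosphate buffer alone was preincubated 15 min at RT with compounds (19.5 nM to 39.8 uM final). Luciferin detection reagent was then added and luminescence read after 30 min at RT.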

Test [8] in a line: Dual reporter qHTS for agonist of Pregnane X Receptor (hPXR) against the NCATS DSHEA and TCM libraries: Fluorescence readout (AID 1920058). In short, it runs like this: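 hPXR-Luc HepG2 cells (2000/well) in phenol red-free medium with charcoal-stripped FBS attached for 5 h, then were exposed to compounds for about 24 h at 37 °C. Viability was read by CellTiter-Fluor fluorescence (Ex/Em 405/540 nm) after 1 h.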

The nature of test [9]: Dual reporter qHTS for antagonist of Pregnane X Receptor (hPXR) against the NCATS DSHEA and TCM libraries: Fluorescence Readout (AID 1920061). In short, it runs like this: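 Antagonist mode: rifampicin 2 uM final co-added with compounds to hPXR-LucHepG2 cells for 24 h at 37C. Viability by CellTiter-Fluor, Ex/Em 405/540 nm, 1 h; reporter by ONE-Glo luminescence.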
The target of test [10] is Glutathione peroxidase 1 (Homo sapiens) (UniProt P07203). The test is described as follows: Primary qHTS Assay for Inhibitors of Recombinant Selenoprotein Glutathione Peroxidase 1 (GPX1) (AID 1845191). Note: nearly all actives have a fitted effect of over 65% in size. In short, it runs like this:
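GR-coupled assay: compounds preincubated 30 min at room temperature with GPX1, then reaction started with CHP; final 10 nM GPX1, 1 mM GSH, 0.5 mM CHP, 0.5 mM NADPH, 100 nM GR, 0.01% BSA, pH 7.5 Tris buffer. NADPH fluorescence (340/450 nm) read at 0 and 15 min.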

Test [11] can be described thus: qHTS for differential inhibitors of proliferation of Plasmodium falciparum line 3D7 (AID 1876). Note: potency is the fitted concentration of half-maximal effect.
Test [12] in a line: Validation screen for inhibitors of Lassa infection (AID 463096; calls by dose curve).
Test [13] addresses Cytochrome P450 3A4 (Homo sapiens) (UniProt P08684). The test is described as follows: qHTS Assay for Activators of Cytochrome P450 3A4 (AID 885). Note: nearly all actives have a fitted effect of over 65% in size. In outline:
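20nM CYP3A4 + 25uM Luciferin-PPXE (=KM), 200mM KPO4; cpd 10 min RT; NADPH regen, 60 min RT; stop w/ detection buffer, 20 min; luminescence. Normalized to 57 uM ketoconazole.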

Test [14] in a line: qHTS for differential inhibitors of proliferation of Plasmodium falciparum line W2 (AID 1883).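 Note: potency is the fitted concentration of half-maximal effect; parasites grown with compound for 72 h before lysis and staining.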 The note with it: Potency: Plasmodium falciparum W2 proliferation inhibition.
A short description of test [15]: qHTS for differential inhibitors of proliferation of Plasmodium falciparum line HB3 (AID 1886).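 Note: potency is the fitted concentration of half-maximal effect; parasites grown with compound for 72 h before SYBR Green readout.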 The conditions noted are these: Potency: Plasmodium falciparum HB3 proliferation inhibition.

The structures appear in SMILES notation. A number with no mark means an inactive call. Records with an inconclusive call do not appear. Where a call stands in place of a potency, no number is given. The source made the active and inactive calls. Unless noted, calls come from the whole dose curve; as a rule, active = well fitted curve in the direction sought with a large enough effect; inconclusive = small, poorly fitted or top-dose-only effect, or another doubt; inactive = no such curve, though single readings can be large; an effect the other way counts as inactive or inconclusive.

Our source for the Potency, outcome and max response values is PubChem BioAssay (NCATS).

Sequence of Glutathione peroxidase 1 (Homo sapiens) (P07203 whole entry, looked up): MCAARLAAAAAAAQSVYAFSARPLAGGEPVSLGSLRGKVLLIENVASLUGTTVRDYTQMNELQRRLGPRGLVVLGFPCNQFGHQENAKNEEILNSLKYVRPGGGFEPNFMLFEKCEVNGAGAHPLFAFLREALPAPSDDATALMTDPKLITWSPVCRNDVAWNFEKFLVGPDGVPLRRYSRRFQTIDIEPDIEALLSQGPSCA
Sequence of Nuclear receptor subfamily 1 group I member 3 (Homo sapiens) (Q14994 whole entry, looked up): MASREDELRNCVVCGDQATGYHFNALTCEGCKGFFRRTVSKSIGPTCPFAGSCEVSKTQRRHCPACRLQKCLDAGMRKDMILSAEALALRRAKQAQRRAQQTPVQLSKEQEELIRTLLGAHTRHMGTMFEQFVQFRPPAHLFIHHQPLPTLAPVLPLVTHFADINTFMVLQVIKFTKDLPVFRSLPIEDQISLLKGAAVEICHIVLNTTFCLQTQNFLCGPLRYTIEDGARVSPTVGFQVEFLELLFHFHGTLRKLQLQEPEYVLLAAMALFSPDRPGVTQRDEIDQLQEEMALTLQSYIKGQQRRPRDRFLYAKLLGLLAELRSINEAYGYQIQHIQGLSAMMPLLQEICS
Sequence of Cytochrome P450 3A4 (Homo sapiens) (P08684 whole entry, looked up): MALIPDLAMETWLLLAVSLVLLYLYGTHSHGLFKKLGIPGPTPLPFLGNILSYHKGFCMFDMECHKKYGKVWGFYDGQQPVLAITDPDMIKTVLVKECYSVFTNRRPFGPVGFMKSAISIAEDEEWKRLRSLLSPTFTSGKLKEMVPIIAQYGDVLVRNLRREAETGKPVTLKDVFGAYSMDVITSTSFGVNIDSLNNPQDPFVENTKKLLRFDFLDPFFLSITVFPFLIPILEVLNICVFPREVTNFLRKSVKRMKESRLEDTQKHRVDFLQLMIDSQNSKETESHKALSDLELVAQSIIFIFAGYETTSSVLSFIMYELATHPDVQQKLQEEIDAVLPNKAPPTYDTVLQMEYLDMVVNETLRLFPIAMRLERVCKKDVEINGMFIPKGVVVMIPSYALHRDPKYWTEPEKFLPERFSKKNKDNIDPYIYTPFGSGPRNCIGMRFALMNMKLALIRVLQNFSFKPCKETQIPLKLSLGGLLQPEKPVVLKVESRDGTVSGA
Sequence of Cytochrome P450 2C19 (Homo sapiens) (P33261 whole entry, looked up): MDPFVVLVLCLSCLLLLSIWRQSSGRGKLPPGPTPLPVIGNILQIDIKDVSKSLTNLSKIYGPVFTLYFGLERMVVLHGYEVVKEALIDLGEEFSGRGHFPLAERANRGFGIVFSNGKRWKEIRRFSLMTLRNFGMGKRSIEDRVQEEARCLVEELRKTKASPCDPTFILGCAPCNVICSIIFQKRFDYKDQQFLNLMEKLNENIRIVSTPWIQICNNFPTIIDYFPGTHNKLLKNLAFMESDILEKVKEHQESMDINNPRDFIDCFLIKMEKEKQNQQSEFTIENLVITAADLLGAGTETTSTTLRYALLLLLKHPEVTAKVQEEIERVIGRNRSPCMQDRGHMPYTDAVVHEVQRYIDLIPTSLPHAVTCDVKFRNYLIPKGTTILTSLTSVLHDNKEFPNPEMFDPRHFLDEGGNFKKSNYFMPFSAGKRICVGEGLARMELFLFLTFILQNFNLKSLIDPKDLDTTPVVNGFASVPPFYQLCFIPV
Sequence of Cytochrome P450 1A2 (Homo sapiens) (P05177 whole entry, looked up): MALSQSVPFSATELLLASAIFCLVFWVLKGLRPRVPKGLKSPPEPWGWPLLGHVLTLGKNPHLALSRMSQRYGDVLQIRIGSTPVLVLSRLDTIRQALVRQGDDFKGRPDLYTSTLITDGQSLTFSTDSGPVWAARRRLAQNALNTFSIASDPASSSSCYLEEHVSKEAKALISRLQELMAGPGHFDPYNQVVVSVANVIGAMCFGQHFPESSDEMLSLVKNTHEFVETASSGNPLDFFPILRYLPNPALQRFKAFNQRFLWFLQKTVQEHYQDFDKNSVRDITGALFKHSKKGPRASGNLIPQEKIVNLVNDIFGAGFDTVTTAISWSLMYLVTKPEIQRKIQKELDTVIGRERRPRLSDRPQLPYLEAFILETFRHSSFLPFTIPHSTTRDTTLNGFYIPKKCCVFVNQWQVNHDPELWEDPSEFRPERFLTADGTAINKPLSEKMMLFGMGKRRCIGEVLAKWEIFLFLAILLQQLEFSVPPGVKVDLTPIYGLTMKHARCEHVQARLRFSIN

With `C=C1CC[C@H](O)C/C1=C\C=C1/CCC[C@]2(C)[C@@H]([C@H](C)CC[C@H](C)C(C)C)CC[C@@H]12`, the Potency result in test [1] was “inactive”.
Turning to `O=C(/C=C/c1ccc(O)c(O)c1)O[C@H]1[C@H](O)C[C@](O)(C(=O)O)C[C@H]1OC(=O)/C=C/c1ccc(O)c(O)c1`, the Potency entry in test [1] was “inactive”.
Regarding `O=Cc1ccccc1O`, the Potency result in test [1] was “inactive”.
As for `CC[C@@H]1CN2CC[C@]3(C(=O)Nc4ccccc43)[C@@H]2C[C@@H]1/C(=C\OC)C(=O)OC`, the Potency in test [1] was 3.98 µM (active); in test [4], 11.2 µM (active). In addition, the call in test [2], in test [3], in [5], in [8] and in test [9] was inactive. The Potency result in [6] was “inactive”. Also, the max response in test [7] is -3.13%.
With `O=c1cc(-c2ccc(O)cc2)oc2cc(O[C@@H]3O[C@H](CO)[C@@H](O)[C@H](O)[C@H]3O[C@@H]3OC[C@](O)(CO)[C@H]3O)cc(O)c12`, in test [1], the Potency result was “inactive”.
With `CCCCCCCCCCCCCCCCCCCCCC(=O)O`, the Potency entry in test [1] was “inactive”.
Regarding `CC[C@H](CC[C@@H](C)[C@H]1CCC2C3CCC4C[C@@H](O)CC[C@]4(C)C3CC[C@@]21C)C(C)C` (stereo partly drawn), in [1], the Potency entry was “inactive”.
As for `COc1ccc2ccc(=O)oc2c1`, the Potency entry in test [1] was “inactive”.
Still for that read-out and setting: with `C=C1C[C@@]23CC[C@H]4[C@@](C)(CCC[C@@]4(C)C(=O)O[C@@H]4O[C@H](CO)[C@@H](O)[C@H](O)[C@H]4O)[C@@H]2CC[C@]1(O[C@@H]1O[C@H](CO)[C@@H](O)[C@H](O[C@@H]2O[C@H](CO)[C@@H](O)[C@H](O)[C@H]2O)[C@H]1O[C@@H]1O[C@@H](C)[C@H](O)[C@@H](O)[C@H]1O)C3` the entry was “inactive”.
As to `O=C(O)c1ccnc2cc(C(OCCN3CCC(F)(F)CC3)c3ccccc3Cl)[nH]c12` (stereo not drawn), in test [10], the Potency entry was “inactive”.
For the molecule `Cc1ccc(-n2nccn2)c(C(=O)N2CCN(c3nc4cc(Cl)ccc4o3)CC[C@H]2C)c1`, in [10], the Potency entry was “inactive”.
For `CC(=O)O[C@H]1C[C@@H]2CCC3C(CC[C@@]4(C)[C@H]3C[C@H]([N+]3(C)CCCCC3)[C@@H]4OC(C)=O)[C@@]2(C)C[C@@H]1[N+]1(C)CCCCC1` (stereo partly drawn), the Potency in test [11] was 11.2 µM (active). The Potency result in test [12] was “inactive”.
Take `CC1=C2[C@H](/C=C(\C)C(=O)O)CC[C@@H](C)[C@H]2CC1`: the Potency result in [1] is “inactive”.
Still for that read-out and setting: with `C[S+](CC[C@H](N)C(=O)O)C[C@H]1O[C@@H](n2cnc3c(N)ncnc32)[C@H](O)[C@@H]1O` (stereo partly drawn) the entry was “inactive”; with `O[C@@H]1[C@@H](O)[C@H](OC/C=C/c2ccccc2)O[C@H](CO[C@@H]2OC[C@H](O)[C@H](O)[C@H]2O)[C@H]1O`, “inactive”.
Take `COc1cc(OC)c(/C=C2/C(=O)Nc3ccccc32)c(OC)c1`: in [13], the Potency result is “inactive”. Moreover, the Potency in [14] was 12.6 µM (active); in test [15], 11.2 µM (active).
As to `S=C(S)N1CCCC1`, the Potency result in test [13] was “inactive”. Besides, the Potency in test [11] was 3.16 µM (active); in [14] it was 11.2 µM (active); in test [15] it was 2.51 µM (active).
For `C=C(C)C1CC=C(C)C(O)C1` (stereo not drawn), the Potency result in test [1] was “inactive”.
`COc1ccc(/C=C/c2cc(OC)cc(=O)o2)cc1`: the Potency entry in test [1] was “inactive”.
For the molecule `O=C(O[C@@H]1Cc2c(O)cc(O)cc2O[C@@H]1c1ccc(O)c(O)c1)c1cc(O)c(O)c(O)c1`, the Potency result in test [1] was “inactive”.
`CCCCOC(=O)c1ccnc2cc(C(OCCN3CCCCC3)c3ccccc3C)sc12` (stereo not drawn): in [10], the Potency result was “inactive”.
`Oc1cccc(O)c1O`: the Potency result in test [1] was “inactive”.
For the molecule `CC(C)=CCC[C@](C)(O[C@@H]1O[C@H](CO)[C@@H](O)[C@H](O)[C@H]1O)[C@H]1CC[C@]2(C)[C@@H]1[C@H](O)C[C@@H]1[C@@]3(C)CC[C@H](O)C(C)(C)[C@@H]3[C@@H](O[C@@H]3O[C@H](CO)[C@@H](O)[C@H](O)[C@H]3O)C[C@]12C`, in [1], the Potency result was “inactive”.
On the same count and under the same terms, with `O=c1c(O[C@@H]2O[C@H](CO)[C@H](O)[C@H](O)[C@H]2O)c(-c2ccc(O)c(O)c2)oc2cc(O)cc(O)c12` the entry was “inactive”.
